Among the data in PubChem BioAssay are composite z-score and z-score values, retold here.

SMILES strings stand for the structures. Where “and” joins values, the source holds several entries; their conditions need not be identical. Identical values can stand only once. Calls of active or inactive are those of the source.

The test system of experiment [1] is Plasmodium falciparum Sir2 (PF13_0152, Sir2A). The experiment can be described thus: Plasmodium falciparum Sir2A binding compounds – biochemical, small-molecule microarray, 635 nm fluorescence, primary screen (AID 1098).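 Further: score merges spot fluorescence intensity with its signal-to-noise ratio.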 The note with it: fluorescence 635 nm, higher = more signal.
The nature of experiment [2]: probe aDKK1 binding to arrayed compounds – biochemical, biotinylated probe, 635/667 nm fluorescence, primary screen (AID 1099).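 Further: score merges 667nm spot fluorescence with signal to noise across triplicate slides.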 The note with it: small-molecule microarray, higher = more signal.
Experiment [3] is described as follows: probe aCHRDL2 binding to arrayed compounds – biochemical, biotinylated probe, 635/667 nm fluorescence, primary screen (AID 1100). The settings on record: small-molecule microarray, higher = more signal.
Experiment [4] in a line: change in splice reporter luminescence, either direction, cell-based, HEK293, spliceosome inhibition project, primary screen (AID 1101).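 Further: HEK293 cells carrying a splicing-competent luciferase reporter gene; test concentration not given here.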 The note with it: HEK293 splicing luciferase reporter, 24 h, higher = more signal, called active from +8 up or from −8 down.
The target in experiment [5] is Fibroblast growth factor 10 (Homo sapiens) (UniProt O15520). The experiment can be described thus: compounds binding fibroblast growth factor 10 – biochemical, small-molecule microarray, 635 nm fluorescence, primary screen (AID 1102). The settings on record: FGF10 binding, fluorescence 635 nm, higher = more signal.
Fibroblast growth factor 10 (Homo sapiens), sequence (O15520 whole entry, looked up): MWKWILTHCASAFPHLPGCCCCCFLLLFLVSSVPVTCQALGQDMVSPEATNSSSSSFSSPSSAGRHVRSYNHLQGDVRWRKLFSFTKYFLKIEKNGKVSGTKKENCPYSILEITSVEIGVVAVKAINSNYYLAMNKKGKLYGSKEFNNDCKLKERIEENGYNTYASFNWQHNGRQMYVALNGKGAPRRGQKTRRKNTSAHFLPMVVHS
For experiment [6], the system named is glycogen synthase kinase-3 (GSK3A per assay name; protocol says GSK3B). The experiment can be described thus: compounds binding glycogen synthase kinase-3 – biochemical, small-molecule microarray, 635 nm fluorescence, GSK3A, primary screen (AID 1103). Further: the record names both GSK3A and GSK3B. The settings on record: fluorescence 635 nm, higher = more signal.
Experiment [7] has as its target Epidermal growth factor receptor (Homo sapiens) (UniProt P00533). The experiment can be described thus: compounds binding epidermal growth factor receptor – biochemical, small-molecule microarray, 635 nm fluorescence, primary screen (AID 1104).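 Further: score merges 667 nm emission intensity with spot signal to noise over triplicate slides.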 The note with it: EGFR binding, higher = more signal.
Experiment [8] deals with Follistatin-related protein 3 (Homo sapiens) (UniProt O95633). The experiment can be described thus: compounds binding follistatin-related protein 3 – biochemical, small-molecule microarray, 635 nm fluorescence, primary screen (AID 1105).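 Further: score merges emission near 667 nm and signal to noise per printed spot across three slides.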 The settings on record: FSTL3 binding, higher = more signal.
Follistatin-related protein 3 (Homo sapiens), sequence (O95633 whole entry, looked up): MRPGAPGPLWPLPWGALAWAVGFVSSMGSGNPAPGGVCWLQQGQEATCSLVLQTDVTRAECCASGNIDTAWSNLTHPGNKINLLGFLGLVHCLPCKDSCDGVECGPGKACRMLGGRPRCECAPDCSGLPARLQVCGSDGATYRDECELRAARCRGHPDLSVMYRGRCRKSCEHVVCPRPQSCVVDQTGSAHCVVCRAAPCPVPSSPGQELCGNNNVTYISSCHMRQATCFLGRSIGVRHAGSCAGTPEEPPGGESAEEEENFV
Experiment [9] addresses Dickkopf-related protein 1 (Homo sapiens) (UniProt O94907). The experiment can be described thus: small molecules binding DKK1 protein – biochemical, small-molecule microarray, 635 nm fluorescence scan, primary screen (AID 1106).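 Further: score merges emission near 667 nm with signal to noise over three replicate slides.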 The settings on record: higher = more signal.
For experiment [10], the system named is Inhibin beta A chain (activin A). The experiment can be described thus: small molecules binding activin A – biochemical, small-molecule microarray, 635 nm fluorescence scan, primary screen (AID 1107).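 Further: mouse activin A protein probed at 4.33 µg/mL on printed slides; score merges bound-protein fluorescence near 667 nm with spot signal-to-noise.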 The note with it: INHBA, higher = more signal.
Experiment [11] deals with Human papillomavirus type 1a protein E7 (residues 44-93). The experiment can be described thus: small molecules binding HPV E7 44-93 – biochemical, small-molecule microarray, residues 44-93, 635 nm fluorescence, primary screen (AID 1108).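 Further: E7 fragment applied at 1 µg/mL in TBST for 1 h at 4 C; score combines spot fluorescence with its signal to noise ratio.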 The settings on record: fluorescence 635 nm, higher = more signal.
Experiment [12] can be described thus: hepatitis C replication reporter changes, two-sided – Huh7 cells, luciferase reporter, HCV replication inhibitor project, primary screen (AID 1109).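 Further: huh7 hepatoma cells harbouring a luciferase neomycin HCV replicon reporter; luciferase luminescence as measure of HCV replicon replication; test concentration not given here.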 The note with it: Huh7 HCV replicon luciferase reporter, 48 h; higher = more signal.
The target in experiment [13] is Left-right determination factor 2 (Homo sapiens) (UniProt O00292). The experiment can be described thus: small molecules binding LEFTY2 protein – biochemical, small-molecule microarray, 635 nm fluorescence scan, primary screen (AID 1110). The settings on record: higher = more signal.
Left-right determination factor 2 (Homo sapiens), sequence (O00292 whole entry, looked up): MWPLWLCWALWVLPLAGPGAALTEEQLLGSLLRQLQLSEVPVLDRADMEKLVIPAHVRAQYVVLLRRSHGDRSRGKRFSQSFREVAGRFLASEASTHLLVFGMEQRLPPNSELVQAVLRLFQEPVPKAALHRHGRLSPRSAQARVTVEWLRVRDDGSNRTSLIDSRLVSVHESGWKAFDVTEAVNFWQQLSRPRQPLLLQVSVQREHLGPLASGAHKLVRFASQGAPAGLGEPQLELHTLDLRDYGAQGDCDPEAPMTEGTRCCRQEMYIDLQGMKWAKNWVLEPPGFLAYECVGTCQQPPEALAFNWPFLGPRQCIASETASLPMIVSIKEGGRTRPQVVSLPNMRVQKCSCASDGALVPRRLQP
Experiment [14] deals with Calmodulin-1 (Homo sapiens) (UniProt P0DP23). The experiment can be described thus: small molecules binding calmodulin-1 with EGTA – biochemical, small-molecule microarray, Cy5-labelled CALM1, profiling panel (AID 1111).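 Further: labelled calmodulin applied in Tris saline Tween buffer holding calcium plus EGTA and DTT.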 The note with it: Cy5-CALM1 binding fluorescence, higher = more signal.
Experiment [15] has the same target. The experiment can be described thus: small molecules binding Ca-loaded calmodulin-1 – biochemical, small-molecule microarray, Cy5-labelled CALM1, plus calcium, artefact control for SMM control-protein annotation, profiling panel (AID 1112).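 Further: score merges spot fluorescence with signal to noise from triplicate slides.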 The settings on record: Cy5-CALM1 binding fluorescence, higher = more signal.
Experiment [16] in a line: probe aWnt5a binding to arrayed compounds – biochemical, biotinylated probe, 635/667 nm fluorescence, primary screen (AID 1113).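 Further: score merges 667 nm fluorescence intensity with signal-to-noise per printed feature.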 The settings on record: small-molecule microarray, higher = more signal.
Experiment [17] is described as follows: probe aShh binding to arrayed compounds – biochemical, biotinylated probe, 635/667 nm fluorescence, primary screen (AID 1114).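 Further: probe is biotin-labelled aShh protein from a stem cell growth factor screen; measures binding of labelled protein to compounds printed on the slide; score merges feature fluorescence at 667 nm with signal-to-noise.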 The settings on record: small-molecule microarray, higher = more signal.
Experiment [18] in a line: probe aNog binding to arrayed compounds – biochemical, biotinylated probe, 635/667 nm fluorescence, primary screen (AID 1115).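 Further: probe is biotinylated aNog protein used at 0.15 µg/mL for 1 h at 4 C; z-score combines 667 nm fluorescence of each spot with its signal to noise.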 The settings on record: small-molecule microarray, higher = more signal.
Experiment [19] concerns the target Torsin-1A-interacting protein 1 (Homo sapiens) (UniProt Q5JTV8). The experiment can be described thus: compound microarray binding of lysate hLAP1 – cell lysate, small-molecule microarray, COS7 lysate, 635/667 nm fluorescence, primary screen (AID 1116). The settings on record: 635 nm fluorescence, higher = more signal.
The target of experiment [20] is Alpha-bungarotoxin (Bungarus multicinctus) (UniProt P60615). The experiment can be described thus: compounds binding labelled alpha-BTX control protein – biochemical, small-molecule microarray, Alexa647 label, 635/667 nm fluorescence, artefact control for SMM control protein annotation, profiling panel (AID 1117). The settings on record: alpha-BTX-A647 binding fluorescence, higher = more signal.
Alpha-bungarotoxin (Bungarus multicinctus), sequence (P60615 whole entry, looked up): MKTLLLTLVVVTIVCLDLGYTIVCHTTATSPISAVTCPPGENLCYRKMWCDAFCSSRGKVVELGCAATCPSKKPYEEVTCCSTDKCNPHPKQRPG

Epidermal growth factor receptor (Homo sapiens), sequence (P00533 whole entry, looked up): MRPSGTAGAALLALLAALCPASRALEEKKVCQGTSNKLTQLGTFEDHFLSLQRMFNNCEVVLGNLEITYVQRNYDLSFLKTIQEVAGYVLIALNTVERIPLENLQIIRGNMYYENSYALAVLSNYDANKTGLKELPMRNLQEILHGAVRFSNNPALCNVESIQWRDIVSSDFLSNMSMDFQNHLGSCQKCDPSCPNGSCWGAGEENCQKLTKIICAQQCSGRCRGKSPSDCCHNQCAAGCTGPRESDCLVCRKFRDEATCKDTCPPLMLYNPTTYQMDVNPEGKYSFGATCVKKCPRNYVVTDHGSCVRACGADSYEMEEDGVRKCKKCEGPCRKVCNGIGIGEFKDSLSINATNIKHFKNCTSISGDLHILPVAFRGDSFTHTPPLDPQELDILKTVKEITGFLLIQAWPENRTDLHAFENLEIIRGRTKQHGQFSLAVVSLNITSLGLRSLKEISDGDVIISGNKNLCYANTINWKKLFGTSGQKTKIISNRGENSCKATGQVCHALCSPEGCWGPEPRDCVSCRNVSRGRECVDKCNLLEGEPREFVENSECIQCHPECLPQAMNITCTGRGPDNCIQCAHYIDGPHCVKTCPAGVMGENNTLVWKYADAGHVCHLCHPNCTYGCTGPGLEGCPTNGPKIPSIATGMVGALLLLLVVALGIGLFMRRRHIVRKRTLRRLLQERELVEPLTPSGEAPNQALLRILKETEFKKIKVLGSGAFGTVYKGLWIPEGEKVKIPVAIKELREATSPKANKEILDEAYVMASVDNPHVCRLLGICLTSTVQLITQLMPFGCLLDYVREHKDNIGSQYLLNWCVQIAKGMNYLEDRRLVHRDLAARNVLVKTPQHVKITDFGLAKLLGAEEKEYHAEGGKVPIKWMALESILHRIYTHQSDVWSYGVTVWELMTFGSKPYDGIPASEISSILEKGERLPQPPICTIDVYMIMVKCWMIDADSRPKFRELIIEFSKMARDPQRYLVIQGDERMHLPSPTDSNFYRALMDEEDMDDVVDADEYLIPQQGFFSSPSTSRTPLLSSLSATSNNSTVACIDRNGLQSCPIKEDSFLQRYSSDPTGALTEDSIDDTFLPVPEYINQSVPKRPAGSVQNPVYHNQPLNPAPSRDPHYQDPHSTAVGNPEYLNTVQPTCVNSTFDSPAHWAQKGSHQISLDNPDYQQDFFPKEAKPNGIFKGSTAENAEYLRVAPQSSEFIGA
Torsin-1A-interacting protein 1 (Homo sapiens), sequence (Q5JTV8 whole entry, looked up): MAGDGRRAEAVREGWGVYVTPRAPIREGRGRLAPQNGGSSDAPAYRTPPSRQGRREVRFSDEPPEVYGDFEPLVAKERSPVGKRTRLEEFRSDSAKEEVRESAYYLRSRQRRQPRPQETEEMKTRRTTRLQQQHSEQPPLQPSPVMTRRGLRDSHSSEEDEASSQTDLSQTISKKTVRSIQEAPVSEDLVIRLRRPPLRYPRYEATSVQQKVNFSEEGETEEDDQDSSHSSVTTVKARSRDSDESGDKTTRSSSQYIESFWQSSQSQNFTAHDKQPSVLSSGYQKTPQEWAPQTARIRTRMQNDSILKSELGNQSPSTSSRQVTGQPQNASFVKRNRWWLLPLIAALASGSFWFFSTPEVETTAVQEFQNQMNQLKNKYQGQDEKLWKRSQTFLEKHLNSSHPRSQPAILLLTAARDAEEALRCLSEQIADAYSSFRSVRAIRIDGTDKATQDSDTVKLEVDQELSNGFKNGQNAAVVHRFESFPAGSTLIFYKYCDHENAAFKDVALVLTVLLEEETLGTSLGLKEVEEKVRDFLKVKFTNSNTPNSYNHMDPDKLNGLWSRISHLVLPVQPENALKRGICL
Dickkopf-related protein 1 (Homo sapiens), sequence (O94907 whole entry, looked up): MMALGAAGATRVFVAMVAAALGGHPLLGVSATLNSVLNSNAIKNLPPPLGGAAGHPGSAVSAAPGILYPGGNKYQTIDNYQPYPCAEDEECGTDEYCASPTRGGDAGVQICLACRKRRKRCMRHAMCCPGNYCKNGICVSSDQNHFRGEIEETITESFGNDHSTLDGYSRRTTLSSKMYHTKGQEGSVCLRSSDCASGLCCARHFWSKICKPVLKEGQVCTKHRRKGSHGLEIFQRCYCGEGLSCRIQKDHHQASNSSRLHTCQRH

With `COC(=O)C1=C(C)N(Cc2ccccc2)[C@]23O[C@](C(=O)OC)(C(=O)N2[C@@H]1c1ccccc1)[C@@H](C(=O)OC)[C@H]3C(=O)OC`, the composite z-score in experiment [1] was -0.16 and 0.25; in experiment [2] it was -0.188 and -0.2; in experiment [3] it was -0.248 and -0.593; in experiment [5] it was 0.393 and 0.372; in [6], -0.969 and 0.317; in experiment [7] it was -0.574 and 0.608. Moreover, the composite z-score was -1.14 and 0.664 in [8]; -0.0647 and 0.549 in experiment [9]; 0.59 and 0.153 in experiment [10]; -1.08 and 0.025 in [11]; -0.2 and 0.674 in experiment [13]; -0.602 and 0.395 in experiment [14]. Further, the composite z-score is -0.636 and -0.505 in experiment [15]; -0.173 and -0.16 in [16]; -0.123 and -0.0553 in experiment [17]; -0.394 and -0.255 in experiment [18]; 0.118 and 0.409 in experiment [19]; -1 and -0.239 in experiment [20]. Further, the z-score in experiment [4] was -0.259 (inactive) and 0.0138 (inactive); in experiment [12] it was -0.685 and 1.33.

Take `CC(C)=NOCc1ccc(-c2cn([C@@H]3COC[C@H]3O)nn2)cc1`: the composite z-score was -0.257 in [1]; -0.123 in experiment [2]; -0.764 in experiment [3]; 0.506 in experiment [5]; 0.114 in experiment [6]; 0.309 in experiment [7]. The composite z-score in [8] is 0.273; in experiment [9] it was 0.455; in [10], 0.147; in experiment [11] it was -0.0942; in experiment [13], 0.679; in [14], 0.676. Moreover, the composite z-score in experiment [15] is -0.358; in experiment [16] it was -0.143; in [17], -0.17; in experiment [18] it was -0.248; in [19] it was 0.507; in experiment [20], -0.175. For the same compound, the figures for the z-score in experiment [4] and in experiment [12] were 1.04 (inactive) and 0.28, respectively.

On to `CN1C(=O)C2CC=C([C@H]3Oc4ccccc4S(=O)(=O)N4CCC[C@@H]34)CC2C1=O` (stereo not given in full), for which the composite z-score in experiment [1] is 0.149 and 0.302; in experiment [2] it was -0.226 and -0.273; in experiment [3], -0.344 and -0.424; in experiment [5], -0.575 and -0.066; in experiment [6], -0.913 and -0.794; in experiment [7], -0.297 and -0.148. Besides, the composite z-score in experiment [8] was -0.837 and -0.641; in experiment [9], 0.0379 and 0.305; in experiment [10] it was 0.315 and 0.808; in [11], -1.21 and -1.99; in [13], -0.356 and 0.11; in experiment [14] it was -0.931 and -0.686. Further, the composite z-score in [15] was -0.803 and -0.798; in experiment [16] it was -0.1 and -0.0125; in experiment [17] it was -0.0553 and -0.0146; in experiment [18], -0.172 and -0.324; in [19], 0.0203 and 0.0568; in experiment [20] it was 0.0847 and -0.814. The z-score in experiment [4] was 0.776 (inactive) and 0.117 (inactive); in [12], -0.539 and -0.95.

Regarding `C=CCN(Cc1ccccc1)C(=O)C1N(CCOCCO)C(=O)C2C(C(=O)O)C3C=CC21O3` (stereo not given), the composite z-score was 0.824 and 1.03 in experiment [1]; 0.0606 and -0.027 in experiment [2]; 1 and 1.1 in [3]; -1.09 and -0.997 in experiment [5]; -0.419 and -0.793 in experiment [6]; -2.36 and -1.85 in experiment [7]. Besides, the composite z-score was -2.65 and -2.12 in experiment [8]; -2.78 and -2.98 in experiment [9]; -2.4 and -2.13 in [10]; -0.445 and -0.308 in [11]; -3 and -3.39 in experiment [13]; -0.711 and -0.795 in experiment [14]. Also, the composite z-score in experiment [15] was 0.473 and -0.0792; in [16], -0.228 and -0.208; in [17] it was -0.138 and -0.276; in [18] it was 0.238 and -0.341; in experiment [19], 3.99 and -0.887; in experiment [20], -2.86 and -1.73. The z-score in [4] was -1.11 (inactive) and -0.281 (inactive); in experiment [12], 0.0184 and -0.0316.

On to `COC(=O)C1=C2N(Cc3ccccc3)C(C)=C(C(=O)OC)[C@@H](c3ccccc3)N2C(=O)[C@](O)(C(=O)OC)C1`, for which the composite z-score was 0.271 and 0.0802 in experiment [1]; -0.17 and -0.241 in [2]; -0.684 and -0.512 in experiment [3]; 0.622 and 0.395 in [5]; 0.943 and 0.479 in [6]; 0.273 and 0.585 in experiment [7]. The composite z-score in experiment [8] was 0.963 and 0.359; in [9], 0.916 and 0.574; in experiment [10], -0.146 and 0.22; in [11], -0.101 and 0.137; in experiment [13], 0.198 and 0.531; in experiment [14], 0.225 and -0.29. For the same compound, the composite z-score was -0.803 and -0.391 in experiment [15]; -0.169 and -0.237 in [16]; -0.214 and -0.0914 in [17]; -0.18 and 0.162 in experiment [18]; -0.203 and 1.01 in [19]; 0.661 and 0.171 in experiment [20]. Further, the z-score was -0.229 (inactive) and 0.213 (inactive) in [4]; 0.591 and 0.406 in experiment [12].
